Our source for the Potency values is PubChem BioAssay (NCATS).

Molecules are shown by their SMILES. Records with an inconclusive call do not appear. Entries that show only a call come without a potency. Calls of active or inactive are those of the source. Calls come from the whole dose curve; as a rule, active = well fitted curve in the direction sought with a large enough effect; inconclusive = small, poorly fitted or top-dose-only effect, or another doubt; inactive = no such curve, though single readings can be large; an effect the other way counts as inactive or inconclusive.
Potency is the fitted concentration of half-maximal effect.

Tested on in the first experiment: not listed separately
In words: Confirmatory screen NINDS Rhodamine qHTS for Zika virus inhibitors (AID 1347161). Note: nearly all actives have a fitted effect of over 60% in size. As to conditions: purified enzyme assay, Rhodamine110 substrate fluorescence, 15 min; series mostly up to 114 µM. The method, boiled down:
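qHTS dose-response: 25 nM linked protease, pH 8.0 Tris/Tween buffer, cpd titration, 15 min RT preinc, 1.5 microM Rhod110 peptide, 15 min reaction (~15% conversion), Ex480/Em540; 4-parameter Hill fit.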
For `O=C(O)Cn1nnc(-c2cc(N3CCC(Oc4cc(F)ccc4Br)CC3)no2)n1`, the Potency is 35 µM (active).
Same read-out and setting: the same measure for `CCn1cc(-c2ccnc3[nH]c(-c4cccc(CN(C)C)c4)cc23)c(-c2ccc(NC(=O)N(C)C)cc2)n1`: “inactive”.
Turning to `CC(C)c1ccccc1Cc1cc(C(=O)Nc2ccc(S(=O)(=O)c3ccccc3C(C)(C)C)cc2)c(O)c(O)c1O`, the Potency is 90.3 µM (active).

The subject of another experiment is Zika virus NS2B-NS3 protease (linked). In words: 384 well plate NINDS AMC confirmatory qHTS for Zika virus inhibitors (AID 1347163). Note: nearly all actives have a fitted effect of over 50% in size. Particulars: Recombinant NS2B-NS3 protease, Ac-VKTGKR-AMC fluorescence; series mostly up to 100 µM. The method, boiled down:
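Linked NS2B-NS3 protease (final 5 nM, 30 nM or 60 nM) was preincubated with compounds (final up to 1 mM) for ~15 minutes. Ac-VKTGKR-AMC substrate (final 30 microM) then reacted for 25 minutes at room temperature in the dark. Fluorescence (ex 355/em 460 nm) was normalized to no-enzyme and no-inhibitor controls.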
Consider `C[C@@]12O[C@@H](C[C@]1(O)CO)n1c3ccccc3c3c4c(c5c6ccccc6n2c5c31)CNC4=O`, for which the Potency result is “inactive”.
For the compound `O=C(Nc1cc(C(F)(F)F)cc(C(F)(F)F)c1)c1cc(Cl)ccc1O`, the Potency entry was “inactive”.
The same measure, in the same setting: to `COc1cc(C(=O)NS(=O)(=O)c2ccccc2C)ccc1Cc1cn(C)c2ccc(NC(=O)OC3CCCC3)cc12` belongs 141 µM (active).
The same measure, in the same setting: to `Cc1cc(N2CCOCC2)cc2[nH]c(-c3c(NC[C@@H](O)c4cccc(Cl)c4)cc[nH]c3=O)nc12` belongs “inactive”; to `Cc1c(C)n(Cc2ccc(-c3ccccc3C(=O)O)cc2)c2ccc(C(=O)N[C@@H](C)c3ccc([N+](=O)[O-])cc3)cc12`, 112 µM (active).
On the same count and under the same terms, the same measure for `O=C(O)Cn1nnc(-c2cc(N3CCC(Oc4cc(F)ccc4Br)CC3)no2)n1`: “inactive”; for `CC(C)c1ccccc1Cc1cc(C(=O)Nc2ccc(S(=O)(=O)c3ccccc3C(C)(C)C)cc2)c(O)c(O)c1O`: 2.24 µM (active).

The subject of the next experiment is Zika virus NS2B-NS3 protease (linked construct). Description: 384 well plate NINDS Rhodamine confirmatory qHTS for Zika virus inhibitors (AID 1347164). Note: nearly all actives have a fitted effect of over 65% in size. Particulars: rhodamine-110 peptide substrate fluorescence; series mostly up to 100 µM. The method, boiled down:
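Compounds are incubated about 15 minutes with linked protease (5, 30 or 60 nM final). Rhodamine 110-tagged Ac-LKRR substrate (10 microM final) is added and fluorescence measured after 25 minutes.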
Turning to `C[C@@]12O[C@@H](C[C@]1(O)CO)n1c3ccccc3c3c4c(c5c6ccccc6n2c5c31)CNC4=O`, the Potency result was “inactive”.
Turning to `O=C(Nc1cc(C(F)(F)F)cc(C(F)(F)F)c1)c1cc(Cl)ccc1O`, the Potency was 35.5 µM (active).
On to `COc1cc(C(=O)NS(=O)(=O)c2ccccc2C)ccc1Cc1cn(C)c2ccc(NC(=O)OC3CCCC3)cc12`, for which the Potency is 28.2 µM (active).
Still for that read-out and setting: the same measure for `Cc1c(C)n(Cc2ccc(-c3ccccc3C(=O)O)cc2)c2ccc(C(=O)N[C@@H](C)c3ccc([N+](=O)[O-])cc3)cc12`: 22.4 µM (active); for `O=C(O)Cn1nnc(-c2cc(N3CCC(Oc4cc(F)ccc4Br)CC3)no2)n1`: 79.4 µM (active).
Still for that read-out and setting: to `CC(C)c1ccccc1Cc1cc(C(=O)Nc2ccc(S(=O)(=O)c3ccccc3C(C)(C)C)cc2)c(O)c(O)c1O` belongs 1.58 µM (active).

Tested on in a further experiment: not listed separately
Description: Vero cells viability qHTS for Zika virus inhibitors (AID 1347167). Particulars: cytotoxicity counter-screen (Zika); series mostly up to 45.9 µM. The method, boiled down:
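Compounds were tested in concentration series on cells grown in DMEM containing 4% FBS. After 24 to 48 hours, cellular ATP was measured by luminescence with CellTiter Glo.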
For the compound `CCS(=O)(=O)c1cccc(-c2cc(C(=O)NC3CCN(C)CC3)c(C)c3[nH]c4ncc(C)cc4c23)c1`, the Potency entry was “inactive”.
The same measure, in the same setting: to `CCN1CCN(Cc2ccc(-c3cc4c(N[C@H](C)c5ccccc5)ncnc4[nH]3)cc2)CC1` belongs 53.7 µM (active); to `C[C@@]12O[C@@H](C[C@]1(O)CO)n1c3ccccc3c3c4c(c5c6ccccc6n2c5c31)CNC4=O`, “inactive”; to `O=C(Nc1cc(C(F)(F)F)cc(C(F)(F)F)c1)c1cc(Cl)ccc1O`, 1.47 µM (active).
Still for that read-out and setting: the same measure for `COc1cc(C(=O)NS(=O)(=O)c2ccccc2C)ccc1Cc1cn(C)c2ccc(NC(=O)OC3CCCC3)cc12`: “inactive”; for `Cc1cc(N2CCOCC2)cc2[nH]c(-c3c(NC[C@@H](O)c4cccc(Cl)c4)cc[nH]c3=O)nc12`: “inactive”.
On the same count and under the same terms, the same measure for `Cc1c(C)n(Cc2ccc(-c3ccccc3C(=O)O)cc2)c2ccc(C(=O)N[C@@H](C)c3ccc([N+](=O)[O-])cc3)cc12`: “inactive”; for `CCn1cc(-c2ccnc3[nH]c(-c4cccc(CN(C)C)c4)cc23)c(-c2ccc(NC(=O)N(C)C)cc2)n1`: “inactive”.
On to `CC(C)c1ccccc1Cc1cc(C(=O)Nc2ccc(S(=O)(=O)c3ccccc3C(C)(C)C)cc2)c(O)c(O)c1O`, for which the Potency result is “inactive”.
